KLF5 inh: KLF5 expression inhibitors, primary screen, DLD-1 cells, luminescence. DLD-1 KLF5 promoter-luciferase reporter. inhibition, % at 5 µM. AID 1700, 2009. 290,000 tested, 0.23% active;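 active = inhibition above a per-plate limit of that plate's mean compound inhibition plus 3 SD, cut at about 60% in these data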;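 note: 0% = DMSO wells and 100% = LY294002 at 200 µM; higher means less KLF5 promoter-driven luciferase light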
aSyn UTR inh: MLPCN primary screen, SNCA 5' untranslated region | alpha-synuclein 5'UTR reporter, inhibitor activity | inhibition, % (tested at 7.5 µM) | 300,000 tested, 0.82% active | AID 1813, 2009; in the data active = inhibition above about 60%;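 note: H4 neuroglioblastoma cells stably carrying SNCA 5'UTR luciferase fusion; 0% = DMSO wells and 100% = positive control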
APP 5UTR inh: inhibitors of APP translation via 5'UTR reporter, primary screen, APP 5'UTR luciferase, SH-SY5Y cells | SH-SY5Y APP 5'UTR-luciferase reporter, luminescence | inhibition, % at 2 µM | 190,000 tested, 0.82% active | AID 1285, 2008;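 active = inhibition above a set limit, derived from the sample mean plus 3 SD, cut at about 45% in these data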
Ba/F3 V617F tox: reduced viability of JAK2V617F-dependent Ba/F3 cells, primary screen, JAK2V617F inhibitor project, cell-based, Ba/F3 EpoR-JAK2V617F, luminescence. ATP luminescence. inhibition, % at 5.6 µM. 220,000 tested, 1.1% active. AID 1446, 2008;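 active = inhibition above the campaign mean plus 3 SD over all tested compounds, cut at about 24% in these data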;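 note: cytokine-independent growth of Ba/F3 cells driven by EpoR plus mutant JAK2; 0% = DMSO-treated cells and 100% = JAK inhibitor I control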
BaF3 parental: parental Ba/F3 cell viability inhibition, counter-screen for JAK2V617F inhibitor project, murine pro-B, CellTiter-Glo luminescence. CellTiter-Glo ATP luminescence. inhibition, % at 5.6 µM. 220,000 tested, 1.1% active. AID 1486, 2009;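 active = inhibition above a per-campaign cutoff, the mean inhibition of all tested compounds plus 3 SD, cut at about 27% in these data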;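 note: 0% = DMSO wells and 100% = JAK Inhibitor I control wells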
IEC-6 tox: cytotoxicity in IEC-6 intestinal epithelial cells, primary screen, cytotoxicity control for KLF5 inhibitor project, cell-based, luminescence | IEC-6 cytotoxicity, luminescence viability | inhibition, % at 5 µM | 290,000 tested, 0.78% active; in the data active = inhibition above about 22%;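 note: 0% = plate median of test compound wells and 100% = cytotoxic reference compound wells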
Active calls of the source: *. Compounds with a hit are over-represented: about 2.2% of the library has one in this group of screens.

What do the screens show for `Cc1ccc(C(=O)N/C(=C\c2ccc(-c3ccccc3[N+](=O)[O-])o2)C(=O)NCCCN2CCOCC2)cc1`?
KLF5 inh: -27.8; aSyn UTR inh: 70.6*; IEC-6 tox: 12.4

How did O=C(NC(c1ccccc1)c1cc(Cl)c2cccnc2c1O)c1cccnc1 (stereo unspecified) do in these assays?
KLF5 inh: -13.5; aSyn UTR inh: 99.7*; Ba/F3 V617F tox: -1.0; BaF3 parental: 5.2; IEC-6 tox: 2.0

How did Cc1cc(/C=N/n2c(COc3ccccc3C)nc3ccccc3c2=O)c(O)c([N+](=O)[O-])c1 do in these assays?
KLF5 inh: -20.0; aSyn UTR inh: 5.4; APP 5UTR inh: 45.0*; Ba/F3 V617F tox: 4.2; BaF3 parental: 9.3; IEC-6 tox: 8.0

How did Cc1ccc(NC(=O)Nc2cnccn2)cc1 do in these assays?
KLF5 inh: -95.6; aSyn UTR inh: -118.3; IEC-6 tox: -3.0

Results for CCCC(NCC(O)COc1ccc(-c2ccccc2)cc1)c1ccccc1 (stereo unspecified) ?
KLF5 inh: -7.5; aSyn UTR inh: 82.8*; APP 5UTR inh: 14.0; Ba/F3 V617F tox: -1.1; BaF3 parental: -3.2; IEC-6 tox: 13.8

Results for CSc1ccc(CN2CCN(CC=C(C)C)C(CCO)C2)cc1 (stereo unspecified) ?
KLF5 inh: -2.9; aSyn UTR inh: -12.0; APP 5UTR inh: -2.9; Ba/F3 V617F tox: 2.4; BaF3 parental: -1.0; IEC-6 tox: 5.7

What do the screens show for `O=C(NC(=Nc1ccccc1)N1CCOCC1)Nc1ccccc1`?
KLF5 inh: -12.4; aSyn UTR inh: -36.0; APP 5UTR inh: -16.6; Ba/F3 V617F tox: 1.1; BaF3 parental: 95.8*; IEC-6 tox: 0.5

Results for Oc1c(C(c2ccc(Cl)cc2)N2CCCC2)cc(Cl)c2cccnc12 (stereo unspecified) ?
KLF5 inh: 50.6; aSyn UTR inh: 33.1; APP 5UTR inh: 11.1; Ba/F3 V617F tox: 4.5; BaF3 parental: 11.7; IEC-6 tox: -2.3

What do the screens show for `CCC1=Nc2cc(C(=O)NCc3ccco3)ccc2Sc2ccc(Cl)cc21`?
KLF5 inh: 45.3; aSyn UTR inh: 15.6; APP 5UTR inh: 94.9*; Ba/F3 V617F tox: 20.4; BaF3 parental: 73.2*; IEC-6 tox: 22.4*

Results for COc1cc(/C=C(/C#N)c2nc3ccccc3[nH]2)ccc1OCC(=O)Nc1ccccc1C(C)C ?
KLF5 inh: 1.9; aSyn UTR inh: 103.5*; APP 5UTR inh: 4.8; Ba/F3 V617F tox: -0.6; BaF3 parental: 5.6; IEC-6 tox: -2.4

Results for CCc1ccc(NC(=S)N2CCCC(C(F)(F)F)C2)cc1 (stereo unspecified) ?
KLF5 inh: -22.0; aSyn UTR inh: -27.8; APP 5UTR inh: -20.6; Ba/F3 V617F tox: -3.1; BaF3 parental: 1.7; IEC-6 tox: 0.8

How did O=C(CSc1nc(Nc2ccccc2)nc(N2CCOCC2)n1)NC1CCCCC1 do in these assays?
KLF5 inh: -4.7; aSyn UTR inh: 4.8; IEC-6 tox: 2.0

How did O=C1CCc2cc(S(=O)(=O)NC3CCCCC3)cc3c2N1CC3 do in these assays?
aSyn UTR inh: 6.8

How did Cc1ccc(/C=N/NC(=O)c2cccc([N+](=O)[O-])c2)o1 do in these assays?
KLF5 inh: 5.6; aSyn UTR inh: 14.5; APP 5UTR inh: 62.2*; Ba/F3 V617F tox: 2.9; BaF3 parental: 6.4; IEC-6 tox: 1.2

How did COc1ccc(C2CC(C(F)(F)F)n3nc(C(=O)NCc4c(C)nn(C)c4C)c(Cl)c3N2)cc1 (stereo unspecified) do in these assays?
KLF5 inh: -19.5; aSyn UTR inh: -13.1; APP 5UTR inh: -11.1; Ba/F3 V617F tox: 36.3*; BaF3 parental: 43.8*; IEC-6 tox: 5.4

Results for COC(=O)c1cn(C(=O)/C=C/c2ccc(OC)c(OC)c2)c2ccccc12 ?
KLF5 inh: -20.3; aSyn UTR inh: -78.0; APP 5UTR inh: 16.9; Ba/F3 V617F tox: 2.9; BaF3 parental: 7.0; IEC-6 tox: -0.4

Results for COC(=O)c1c(C)[nH]c(C(=O)N2CCN(c3ccc(OC)cc3)CC2)c1C ?
KLF5 inh: -33.8; aSyn UTR inh: -43.4; APP 5UTR inh: 7.3; Ba/F3 V617F tox: 1.1; BaF3 parental: 9.0; IEC-6 tox: -0.7

Results for O=C(Nc1ccc(Cl)cc1)Nc1ccccc1Sc1ncc([N+](=O)[O-])s1 ?
KLF5 inh: -52.2; aSyn UTR inh: -90.4; Ba/F3 V617F tox: -2.9; BaF3 parental: -2.9; IEC-6 tox: -3.2

How did Cc1[nH]c2ccccc2c1/C=C/c1cc[n+](C)cc1 do in these assays?
KLF5 inh: -23.4; aSyn UTR inh: -11.8; APP 5UTR inh: -10.3; Ba/F3 V617F tox: 84.9*; BaF3 parental: 76.6*; IEC-6 tox: 4.9

How did N#CC1=C(N)Oc2cc(O)ccc2C1c1cccnc1 (stereo unspecified) do in these assays?
KLF5 inh: -11.7; aSyn UTR inh: 2.3; APP 5UTR inh: -11.5; Ba/F3 V617F tox: -4.2; BaF3 parental: 2.9; IEC-6 tox: -4.4

What do the screens show for `CNc1ccccc1C(C)(C)c1cc(-c2cccc([N+](=O)[O-])c2)no1`?
KLF5 inh: 31.1; aSyn UTR inh: 37.1; APP 5UTR inh: -25.4; Ba/F3 V617F tox: 6.7; BaF3 parental: 14.3; IEC-6 tox: 4.4

What do the screens show for `N=c1c2c(-c3ccccc3)c(-c3ccccc3)n(Cc3ccccc3)c2ncn1CCCn1ccnc1`?
KLF5 inh: 38.1; aSyn UTR inh: 33.3; APP 5UTR inh: 83.1*; Ba/F3 V617F tox: 2.0; BaF3 parental: 4.4; IEC-6 tox: 8.3

Results for COc1ccccc1NC(=O)Cn1nnc(C(=O)Nc2ccccc2)c1N ?
KLF5 inh: -21.6; aSyn UTR inh: -8.6; APP 5UTR inh: 8.0; Ba/F3 V617F tox: 1.4; BaF3 parental: 93.9*; IEC-6 tox: -2.2

What do the screens show for `O=C(Nc1cc(=O)[nH]c(=O)[nH]1)c1cccc(C(F)(F)F)c1`?
KLF5 inh: -16.5; aSyn UTR inh: -4.0; IEC-6 tox: -1.8

What do the screens show for `CCOC(=O)c1c(O)c(O)c(C(=O)OCC)n1-c1ccccc1`?
KLF5 inh: -30.7; aSyn UTR inh: 12.9; Ba/F3 V617F tox: -2.6; BaF3 parental: -3.2; IEC-6 tox: -11.3

How did Cn1nccc1C(=O)Nc1cccc(S(=O)(=O)N2CCOCC2)c1 do in these assays?
KLF5 inh: -11.5; aSyn UTR inh: -3.3; IEC-6 tox: -3.6

How did Cc1ccccc1NC(=S)N(CCc1c(C)[nH]c2ccc(F)cc12)Cc1cccnc1 do in these assays?
KLF5 inh: -17.9; aSyn UTR inh: 7.6; APP 5UTR inh: 10.3; Ba/F3 V617F tox: -1.2; BaF3 parental: 8.5; IEC-6 tox: -4.6

What do the screens show for `COC(=O)c1ccc(C)c(NS(=O)(=O)c2ccc(C)c([N+](=O)[O-])c2)c1`?
KLF5 inh: -9.9; aSyn UTR inh: 3.2; APP 5UTR inh: -15.0; Ba/F3 V617F tox: 1.1; BaF3 parental: 1.1; IEC-6 tox: -1.1

What do the screens show for `COc1ccc(-c2nc(NC(=O)CCNC(=O)c3ccco3)sc2C)cc1`?
KLF5 inh: -15.1; aSyn UTR inh: 6.1; APP 5UTR inh: 12.4; Ba/F3 V617F tox: -1.4; BaF3 parental: 27.9*; IEC-6 tox: -1.7
